In PubChem BioAssay AID1159580 (chemical genetic matrix, 2015):
Where “and” joins values, the source holds several entries; their conditions need not be identical. Equal values may be shown once. Screen size: about 5,500 compounds; about 2,000 (36%) were called active. Inconclusive results (about 18%) are left out. Cut-off read from the data, not from the text of the source: active = normalized growth mostly below about 0.91 (no sharp cut-off); inconclusive = no clear call, values can overlap the other calls; inactive = mostly above about 0.92. The list shows a part of the results.

Assay: chemical genetic growth profiling, strain panel (AID 1159580);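 note: tested at 20 µM; growth read once vehicle control cultures reached saturation at 30 °C; 1 = growth at the plate median or of vehicle wells; lower values mean less growth of the strain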
Conditions: S. cerevisiae deletion strains, growth OD

Measured: normalized growth

Cc1cc(C2CCCCC2)n(O)c(=O)c1
active: locus YAL013W, strain DEP1, active compounds read low 0.0568 | locus YAL021C, strain ccr4, active compounds read low 0.0678 | locus YAL026C, strain drs2, active compounds read low 0.0676 | locus YAL030W, strain snc1, active compounds read low 0.0625 | locus YBL061C, strain skt5, active compounds read low 0.0672 | locus YBR009C, strain hhf1, active compounds read low 0.0705 | locus YBR021W, strain FUR4, active compounds read low 0.0983 | locus YBR023C, strain chs3, active compounds read low 0.0704 | locus YBR171W, strain sec66, active compounds read low 0.0805 | locus YBR229C, strain ROT2, active compounds read low 0.0502 | locus YBR231C, strain swc5, active compounds read low 0.0693 | locus YBR279W, strain paf1, active compounds read low 0.0649 | locus YCL011C, strain gbp2, active compounds read low 0.0616 | locus YCL016C, strain dcc1, active compounds read low 0.0719 | locus YCL029C, strain bik1, active compounds read low 0.0632 | locus YCL061C, strain MRC1, active compounds read low 0.0677 | locus YCL069W, strain vba3, active compounds read low 0.0654 | locus YCR088W, strain abp1, active compounds read low 0.0632 | locus YDL005C, strain med2, active compounds read low 0.0889 | locus YDL035C, strain GPR1, active compounds read low 0.0542 | locus YDL040C, strain nat1, active compounds read low 0.0679 | locus YDL074C, strain BRE1, active compounds read low 0.0802 | locus YDL101C, strain DUN1, active compounds read low 0.0596 | locus YDL134C, strain PPH21, active compounds read low 0.0521 | locus YDL185W, strain tfp1, active compounds read low 0.058 | locus YDL192W, strain arf1, active compounds read low 0.0653 | locus YDR001C, strain nth1, active compounds read low 0.0631 | locus YDR069C, strain doa4, active compounds read low 0.0665 | locus YDR101C, strain arx1, active compounds read low 0.06 | locus YDR137W, strain rgp1, active compounds read low 0.0918 | locus YDR159W, strain sac3, active compounds read low 0.0928 | locus YDR162C, strain NBP2, active compounds read low 0.0474 | locus YDR195W, strain ref2 0.135 | locus YDR297W, strain sur2, active compounds read low 0.0662 | locus YDR318W, strain mcm21, active compounds read low 0.0655 | locus YDR334W, strain swr1, active compounds read low 0.0673 | locus YDR335W, strain msn5, active compounds read low 0.0634 | locus YDR388W, active compounds read low 0.0556 | locus YDR392W, strain spt3, active compounds read low 0.101 | locus YDR502C, strain sam2, active compounds read low 0.0664 | locus YEL003W, strain gim4, active compounds read low 0.0625 | locus YEL037C, strain rad23, active compounds read low 0.0622 | locus YEL061C, strain CIN8 (second series), active compounds read low 0.0671 | locus YEL061C, strain CIN8, active compounds read low 0.0514 | locus YER015W, strain faa2, active compounds read low 0.0656 | locus YER016W, strain bim1, active compounds read low 0.0682 | locus YER110C, active compounds read low 0.0812 | locus YER111C, strain swi4, active compounds read low 0.0758 | locus YER155C, strain BEM2 (second series), active compounds read low 0.0947 | locus YER155C, strain BEM2, active compounds read low 0.0718 | locus YER167W, strain BCK2, active compounds read low 0.0519 | locus YFR010W, strain ubp6, active compounds read low 0.0703 | locus YGL078C, strain dbp3, active compounds read low 0.0608 | locus YGL086W, strain mad1, active compounds read low 0.0597 | locus YGL167C, strain pmr1, active compounds read low 0.0798 | locus YGL173C, strain kem1, active compounds read low 0.0716 | locus YGL227W, strain vid30, active compounds read low 0.0707 | locus YGL240W, strain doc1, active compounds read low 0.0866 | locus YGL248W, strain PDE1, active compounds read low 0.0515 | locus YGL253W, strain hxk2, active compounds read low 0.058 | locus YGR078C, strain PAC10, active compounds read low 0.0546 | locus YGR135W, strain pre9, active compounds read low 0.065 | locus YGR252W, strain gcn5, active compounds read low 0.175 | locus YHR013C, strain ard1, active compounds read low 0.11 | locus YHR027C, strain rpn1, active compounds read low 0.0647 | locus YHR030C, strain SLT2, active compounds read low 0.0526 and 0.0937 | locus YHR079C, strain IRE1 (second series), active compounds read low 0.0583 | locus YHR079C, strain IRE1, active compounds read low 0.109 | locus YHR094C, strain hxt1, active compounds read low 0.0632 | locus YHR129C, strain ARP1, active compounds read low 0.0642 | locus YHR142W, strain chs7, active compounds read low 0.0791 | locus YHR200W, strain rpn10, active compounds read low 0.0659 | locus YIL066C, strain RNR3, active compounds read low 0.0522 | locus YIL073C, strain SPO22, active compounds read low 0.112 | locus YIL125W, strain kgd1, active compounds read low 0.0598 | locus YIR030C, strain dcg1, active compounds read low 0.0627 | locus YJL092W, strain hpr5, active compounds read low 0.063 | locus YJL095W, strain BCK1 (second series), active compounds read low 0.0609 | locus YJL095W, strain BCK1, active compounds read low 0.063 and 0.0938 | locus YJL115W, strain asf1, active compounds read low 0.0778 | locus YJL129C, strain trk1, active compounds read low 0.0912 | locus YJL134W, strain LCB3, active compounds read low 0.0539 | locus YJL154C, strain vps35, active compounds read low 0.0631 | locus YJL164C, strain tpk1, active compounds read low 0.0734 | locus YJL166W, strain qcr8, active compounds read low 0.0662 | locus YJL168C, strain set2, active compounds read low 0.0634 | locus YJL187C, strain SWE1 (second series), active compounds read low 0.053 | locus YJL187C, strain SWE1, active compounds read low 0.0672 | locus YJR043C, strain POL32, active compounds read low 0.068 | locus YJR066W, strain TOR1, active compounds read low 0.00216 | locus YJR075W, strain HOC1, active compounds read low 0.0627 | locus YKL009W, strain mrt4, active compounds read low 0.0702 | locus YKL068W, active compounds read low 0.0617 | locus YKL085W, strain MDH1 (second series), active compounds read low 0.0539 | locus YKL085W, strain MDH1, active compounds read low 0.0539 | locus YKL160W, strain elf1, active compounds read low 0.0716 | locus YKL190W, strain CNB1, active compounds read low 0.0484 | locus YKR001C, strain vps1, active compounds read low 0.0653 | locus YKR026C, strain gcn3, active compounds read low 0.0732 | locus YKR091W, strain srl3, active compounds read low 0.069 | locus YLL001W, strain dnm1, active compounds read low 0.0664 | locus YLL026W, active compounds read low 0.0595 | locus YLL041C, strain sdh2, active compounds read low 0.0627 | locus YLR027C, strain aat2, active compounds read low 0.0603 | locus YLR039C, strain RIC1, active compounds read low 0.0987 | locus YLR058C, strain SHM2, active compounds read low 0.0519 | locus YLR102C, strain apc9, active compounds read low 0.0656 | locus YLR113W, strain HOG1, active compounds read low 0.121 | locus YLR221C, strain rsa3, active compounds read low 0.0659 | locus YLR258W, strain gsy2, active compounds read low 0.0669 | locus YLR262C, strain YPT6 (second series), active compounds read low 0.0856 | locus YLR262C, strain YPT6, active compounds read low 0.115 | locus YLR268W, strain sec22, active compounds read low 0.0687 | locus YLR320W, strain mms22, active compounds read low 0.0895 | locus YLR330W, strain CHS5, active compounds read low 0.0525 | locus YLR342W, strain FKS1 (second series), active compounds read low 0.0737 | locus YLR342W, strain FKS1, active compounds read low 0.0735 | locus YLR357W, strain rsc2, active compounds read low 0.133 | locus YLR370C, strain arc18, active compounds read low 0.0637 | locus YLR371W, strain rom2, active compounds read low 0.0664 | locus YLR384C, strain iki3, active compounds read low 0.0637 | locus YLR418C, strain cdc73, active compounds read low 0.0958 | locus YML016C, strain PPZ1, active compounds read low 0.0483 | locus YML032C, strain rad52, active compounds read low 0.0723 | locus YML120C, strain ndi1, active compounds read low 0.0605 | locus YML124C, strain tub3, active compounds read low 0.0619 | locus YMR058W, strain fet3, active compounds read low 0.0627 | locus YMR078C, strain ctf18, active compounds read low 0.0787 | locus YMR125W, strain sto1, active compounds read low 0.0836 | locus YMR129W, active compounds read low 0.0601 | locus YMR205C, strain PFK2, active compounds read low 0.0903 | locus YMR223W, strain ubp8, active compounds read low 0.0675 | locus YMR231W, strain pep5, active compounds read low 0.0767 | locus YMR307W, strain GAS1, active compounds read low 0.146 | locus YNL067W, strain RPL9B, active compounds read low 0.0522 | locus YNL071W, strain lat1, active compounds read low 0.0645 | locus YNL183C, strain NPR1, active compounds read low 0.0014 | locus YNL209W, strain ssb2, active compounds read low 0.0627 | locus YNL233W, strain BNI4, active compounds read low 0.0583 | locus YNL248C, strain rpa49, active compounds read low 0.0814 | locus YNL250W, strain rad50, active compounds read low 0.0854 | locus YNL271C, strain bni1, active compounds read low 0.0657 | locus YNL298W, strain CLA4, active compounds read low 0.0613 | locus YNL307C, strain MCK1, active compounds read low 0.0688 | locus YNL322C, strain KRE1 (second series), active compounds read low 0.0705 | locus YNR049C, strain mso1, active compounds read low 0.0644 | locus YNR052C, strain pop2, active compounds read low 0.0622 | locus YOL147C, strain pex11, active compounds read low 0.0601 | locus YOR001W, strain rrp6, active compounds read low 0.0736 | locus YOR061W, strain CKA2, active compounds read low 0.0512 | locus YOR069W, strain VPS5, active compounds read low 0.0495 | locus YOR070C, strain gyp1, active compounds read low 0.0684 | locus YOR080W, strain dia2, active compounds read low 0.0706 | locus YOR083W, strain WHI5, active compounds read low 0.0687 | locus YOR106W, strain vam3, active compounds read low 0.065 | locus YOR136W, strain idh2, active compounds read low 0.0767 | locus YOR144C, strain elg1, active compounds read low 0.062 | locus YOR184W, strain ser1, active compounds read low 0.0708 | locus YOR231W, strain MKK1, active compounds read low 0.0947 | locus YOR265W, strain rbl2, active compounds read low 0.066 | locus YOR270C, strain vph1, active compounds read low 0.0971 | locus YOR290C, strain snf2, active compounds read low 0.0737 | locus YOR316C, strain cot1, active compounds read low 0.0627 | locus YPL051W, strain arl3, active compounds read low 0.0688 | locus YPL078C, strain atp4, active compounds read low 0.0715 | locus YPL106C, strain sse1, active compounds read low 0.116 | locus YPL240C, strain hsp82, active compounds read low 0.0653 | locus YPL256C, strain CLN2, active compounds read low 0.116 | locus YPR119W, strain clb2, active compounds read low 0.0705 | locus YPR141C, strain kar3, active compounds read low 0.0696 | locus YPR163C, strain tif3, active compounds read low 0.0728 | locus YPR167C, strain met16, active compounds read low 0.0671 | strain wtn01, active compounds read low 0.0665
